Experimental data reported in PubChem BioAssay (Tox21).
Values without a mark were called inactive. Calls of active or inactive are those of the source. The call rests on the fitted dose curve.

Target: Acetylcholinesterase (Homo sapiens) (UniProt P22303)
Assay: Acetylcholinesterase (AChE) small molecule antagonists: enzyme-based qHTS assay (AID 1347397); further: nearly all actives have a fitted effect of over 55% in size
Settings: Potency: AChE enzyme activity inhibition; outcome: AChE enzyme activity inhibition; series mostly up to 115 µM; activity change, negative = inhibition: at the top concentration
Description: National Center for Advancing Translational Sciences [NCATS]
Division of Preclinical Innovation [DPI]
U.S. Environmental Protection Agency [EPA]
National Institutes of Environmental Health Sciences [NIEHS]
National Toxicology Program [NTP]
U.S. Food and Drug Administration [FDA]
Acetylcholinesterase (AChE) is the primary cholinesterase in the body that hydrolyzes a key neurotransmitter, acetylcholine. Inhibition of AChE activity can lead to neurotoxicity. The known inhibitors include organophosphorous pesticides (OP), chemical warfare agents, drugs, and various phytochemicals.
An enzyme-based assay with the recombinant human AChE and Amplite Colormetric acetylcholinesterase assay kit (AAT Bioquest, Sunnyvale, CA) was used to evaluate the chemicals in the Tox21 10K library that inhibit AChE activity. The assay uses 5, 5-dithiobis-(2-nitrobenzoic acid) (DTNB) to quantify the thiocholine produced from the hydrolysis of acetylthiocholine by AChE.
Tox21 Assay Protocol Summary:
For the enzyme-based AChE assay, recombinant human AChE (50 mU/mL) in 4 uL/well was dispensed into black, clear-bottom 1536-well plates using a Multidrop Combi dispenser (Thermo Scientific, MA). Then, 23 nL of compound or DMSO (vehicle control) was transferred into the assay plates by a Pintool Station (Wako Automation, CA). The plates were incubated for 30 min at room temperature, followed by the addition of 4 uL of colorimetric detection cocktail solution (DTNB, acetylthiocholine) into each well using a Flying Reagent Dispenser (Beckman Coulter, CA) and then 10 min incubation at room temperature.
On the % scale 0 is the no-effect control and ±100 the full control effect; potency means the concentration at half of the fitted maximal effect.

Sequence of Acetylcholinesterase (Homo sapiens) (P22303 whole entry, looked up): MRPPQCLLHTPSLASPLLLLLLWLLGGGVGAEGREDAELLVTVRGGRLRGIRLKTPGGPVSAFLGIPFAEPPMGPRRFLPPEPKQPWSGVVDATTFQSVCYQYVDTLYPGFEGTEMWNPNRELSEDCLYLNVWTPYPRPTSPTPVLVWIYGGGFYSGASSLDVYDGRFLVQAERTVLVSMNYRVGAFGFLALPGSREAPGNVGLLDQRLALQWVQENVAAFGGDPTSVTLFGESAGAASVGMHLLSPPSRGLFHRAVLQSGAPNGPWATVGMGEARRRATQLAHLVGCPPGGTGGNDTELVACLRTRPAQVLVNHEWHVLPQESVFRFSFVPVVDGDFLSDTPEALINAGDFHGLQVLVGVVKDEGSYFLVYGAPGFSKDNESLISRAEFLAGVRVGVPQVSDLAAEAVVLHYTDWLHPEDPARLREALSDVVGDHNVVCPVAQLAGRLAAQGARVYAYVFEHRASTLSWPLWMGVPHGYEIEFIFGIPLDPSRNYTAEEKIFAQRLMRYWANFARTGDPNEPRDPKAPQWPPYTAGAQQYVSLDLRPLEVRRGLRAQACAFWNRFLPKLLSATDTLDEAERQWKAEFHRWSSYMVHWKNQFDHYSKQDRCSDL

SMILES	activity change, negative = inhibition	Potency
CN1CC(=O)N2[C@H](c3ccc4c(c3)OCO4)c3[nH]c4ccccc4c3C[C@@H]2C1=O	-3.22% [at 53 µM]	–
O=C(O)CNC(=O)c1ccccc1I	2.15% [at 53 µM]	–
CCc1c(Br)c(Br)c(Br)c(Br)c1Br	1.08%	–
N#CSCSc1nc2ccccc2s1	-1.05%	–
CCO[Si](C)(OCC)OCC	-0.354%	–
CCOC(=N)CC(=O)OCC	-0.0083%	–
O=C(Oc1ccccc1)c1cccc(C(=O)Oc2ccccc2)c1	-9.87%	–
O=C(CCN1CCN2CCCC2C1)N1c2ccccc2Sc2ccc(Cl)cc21 (stereo not given)	0.831% [at 23.6 µM]	–
CC/C=C/CCCCCCCCCCOC(C)=O	2.08%	–
OCCc1ccncc1	-2.47%	–
CC(C(=O)O)c1ccc(C(=O)c2ccccc2)s1 (stereo not given)	0.553% [at 53 µM]	–
CC/C=C\CCCCO	0.138%	–
CCN(CC)c1ccc(C=O)cc1	1.75%	–
CC(C)(C)c1ccccc1	1.02%	–
CC1CCN(CCCC(=O)c2ccc(F)cc2)CC1	-0.477% [at 53 µM]	–
Cc1ccco1	0.409%	–
Cc1cc(C)c(O)c(C(C)(C)C)c1	-0.358%	–
CCCCCCCC[N+](CCCCCCCC)(CCCCCCCC)CCCCCCCC	–	39.8 µM (active)
CCC(C)(Oc1ccc(C2(c3ccc(OC(C)(CC)C(=O)O)cc3)CCCCC2)cc1)C(=O)O (stereo not given)	0.904% [at 53 µM]	–
S=P(N1CC1)(N1CC1)N1CC1	–	59.4 µM (active)

SMILES	activity change, negative = inhibition	Potency
O=C(O)c1c2ccccc2cc2ccccc12	-0.817%	–
CN(C[C@@H](CC[N+]12CCC(C3CCCCC3)(CC1)CC2)c1ccc(Cl)c(Cl)c1)C(=O)c1cc(C(F)(F)F)cc(C(F)(F)F)c1	–	7.96 µM (active)
CCC(=O)O[C@]1(C(=O)COC)[C@@H](C)C[C@H]2[C@@H]3CCC4=CC(=O)C=C[C@]4(C)C3(F)[C@@H](O)C[C@@]21C (stereo not given in full)	-1.36% [at 53 µM]	–
CCCn1cc[n+](C)c1C	0%	–
Cc1cc(O)c2ccccc2c1O	-2.04% [at 53 µM]	–
O=C1CC[C@@H](C(=O)O)N1	2.2% [at 53 µM]	–
CC(C)CCCC(C)NCCC(C)C (stereo not given)	3.16% [at 53 µM]	–
CC(C)=CCOc1ccc(/C=C/C(=O)c2ccc(OCC=C(C)C)cc2OCC(=O)O)cc1	3.14% [at 53 µM]	–
CSc1nc(NC2CC2)nc(NC(C)(C)C)n1	0.645%	–
CCN1CCC[C@H]1CNC(=O)c1c(OC)ccc(Br)c1OC	0% [at 53 µM]	–
Oc1c(Br)cc(Br)c2cccnc12	4.19% [at 53 µM]	–
CC(=O)Oc1cc2c(s1)CCN(C(C(=O)C1CC1)c1ccccc1F)C2 (stereo not given)	-0.154% [at 53 µM]	–
CC[N+](CC)(CC)Cc1ccccc1	-1.49%	–
c1ccc(B(c2ccccc2)c2ccccc2)cc1	1.31%	–
CCC(C(=O)OCCOCCN(CC)CC)c1ccccc1 (stereo not given)	0.831% [at 53 µM]	–
CC(=O)OCC(=O)[C@@]1(O)[C@H](OC(C)=O)C[C@H]2[C@@H]3CCC4=CC(=O)C=C[C@]4(C)[C@@]3(F)[C@@H](O)C[C@@]21C	-2.9% [at 53 µM]	–
COc1cc(Cl)ccc1Oc1ccc(Cl)cc1Cl	0.665%	–
CCC[C@@H]1C[C@@H](C(=O)N[C@@H]([C@H]2O[C@H](SC)[C@H](O)[C@@H](O)[C@H]2O)[C@@H](C)O)N(C)C1	0.121% [at 53 µM]	–
Cc1ccc([N+](=O)[O-])cc1Cl	-1.36%	–
O=c1[nH]cnc2ccccc12	-0.676%	–
